# Results from PubChem BioAssay (NCI).
# The panel holds about 83,000 compounds, 20% with a hit somewhere; the sample as a whole holds those more often.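 Activity criterion: percent growth below 10, measured after cells in 96-well plates were exposed to a single compound concentration for 48 hours.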 A number with no mark means an inactive call. Activity calls are given as the source filed them.
# Tests used:
# Experiment in all cases: NCI-60 one-dose screen, 48 h (100 = growth as untreated, 0 = no growth, -100 = all killed)
# Settings in all cases: 10 µM unless noted
# NCI-H23 lung = test system: NCI-H23 lung
# NCI-H226 lung = test system: NCI-H226 lung
# NCI-H322M lung = test system: NCI-H322M lung
# HOP-62 NSCLC = test system: HOP-62 NSCLC
# NCI-H460 lung = test system: NCI-H460 lung
# HOP-92 NSCLC = test system: HOP-92 NSCLC
# NCI-H522 lung = test system: NCI-H522 lung
# A549/ATCC NSCLC = test system: A549/ATCC NSCLC
# 786-0 renal = test system: 786-0 renal
# COLO 205 colon = test system: COLO 205 colon
# DU-145 prostate = test system: DU-145 prostate
# K-562 leukemia = test system: K-562 leukemia
# MALME-3M melanoma = test system: MALME-3M melanoma
# MDA-MB-231 breast = test system: MDA-MB-231 breast
# RXF 393 renal = test system: RXF 393 renal
# SF-268 CNS = test system: SF-268 CNS
# SF-295 CNS = test system: SF-295 CNS
# SF-539 CNS = test system: SF-539 CNS
# UACC-257 melanoma = test system: UACC-257 melanoma
# M14 melanoma = test system: M14 melanoma
Structure (SMILES),growth (NCI-H23 lung),growth (NCI-H226 lung),growth (NCI-H322M lung),growth (HOP-62 NSCLC),growth (NCI-H460 lung),growth (HOP-92 NSCLC),growth (NCI-H522 lung),growth (A549/ATCC NSCLC),growth (786-0 renal),growth (COLO 205 colon),growth (DU-145 prostate),growth (K-562 leukemia),growth (MALME-3M melanoma),growth (MDA-MB-231 breast),growth (RXF 393 renal),growth (SF-268 CNS),growth (SF-295 CNS),growth (SF-539 CNS),growth (UACC-257 melanoma),growth (M14 melanoma)
COc1cc2c(=O)n(CCCN(C)C)c3c4cc5c(cc4ccc3c2cc1OC)OCO5,58.6%,52.8%,61.6%,38%,18.2%,67.7%,53.9%,41.8%,62.8%,49%,63.5%,56.3%,67.8%,67%,45.3%,50.4%,42.5%,46.2%,93.1%,66.6%
O=C(/C=C/c1ccc(F)cc1)c1ccc(NC(=O)N2CCN(c3cc4c(cc3F)c(=O)c(C(=O)O)cn4C3CC3)CC2)cc1,92.8%,96.1%,100%,98%,82.9%,88.5%,87%,102%,92.4%,115%,103%,91.2%,91.3%,89.7%,98.3%,89.9%,98.7%,94.1%,97.2%,97.8%
COc1cc2oc(-c3cccc(C(=O)Nc4ccc5c(c4)OCO5)c3)cc(=O)c2c(O)c1OC,72.7%,78.5%,81%,60.4%,54.3%,73%,76%,74.9%,64.3%,94.8%,80.4%,94.5%,88.1%,68.1%,81.5%,58.7%,92.1%,88.8%,78.2%,89.7%
N#Cc1c(NCc2ccccc2I)sc2c1CCCCC2,87.5%,87.5%,89.9%,91.3%,96.7%,88.8%,86.7%,85.7%,90%,108%,102%,95.3%,87.5%,85.4%,93.6%,93.7%,97.3%,97.3%,93.7%,97.3%
Cn1ccnc1C(=O)/C=C/c1ccc(CC(=O)NC2CCCCC2)cc1,61.9%,92.8%,61%,56%,26%,75%,52.1%,64.1%,71.3%,67.9%,6.25% (active),18%,92%,65.1%,73.2%,40.9%,77.8%,63.7%,84.8%,89.8%
COc1ccccc1NC(=O)C1CC(c2ccc(F)cc2)=NO1 (stereo not given),100%,99.2%,102%,97.5%,98.5%,89.7%,92.6%,95.2%,101%,111%,106%,95%,100%,98.5%,97%,97.4%,96.2%,95.5%,107%,104%
COc1cc(NC(C)CCCNC(=O)CCC(=O)NCCCNCCCCCCCCCCNCCCNC(=O)CCC(=O)NCCCC(C)Nc2cc(OC)cc3cccnc23)c2ncccc2c1 (stereo not given),63.4% [8 µM],58.6% [8 µM],32.1% [8 µM],101% [8 µM],81% [8 µM],59% [8 µM],57.1% [8 µM],63.7% [8 µM],92.5% [8 µM],26.7% [8 µM],71.8% [8 µM],51.2% [8 µM],38.9% [8 µM],34.6% [8 µM],88.1% [8 µM],66% [8 µM],97% [8 µM],75.7% [8 µM],47.1% [8 µM],87% [8 µM]
Cc1cc(C(=O)/C=C/c2ccc[nH]2)ccc1-n1ccc(C(F)(F)F)n1,89.5%,89.8%,97.5%,106%,98.9%,104%,-9.61% (active),84.9%,48.7%,115%,96%,53.3%,94.7%,30.6%,21.2%,49.1%,85%,13.5%,97.4%,90.5%
